Experimental findings from PubChem BioAssay AID504904 (The Scripps Research Institute Molecular Screening Center, 2011) are described below.

The list shows a part of the results. Values without a mark were called inactive. Calls of active or inactive are those of the source. Cut-off read from the data, not from the text of the source: active = activation above about 18%; inactive = the rest.

Sequence of Mu-type opioid receptor (Homo sapiens) + Delta-type opioid receptor (Homo sapiens) (P35372 whole entry, looked up): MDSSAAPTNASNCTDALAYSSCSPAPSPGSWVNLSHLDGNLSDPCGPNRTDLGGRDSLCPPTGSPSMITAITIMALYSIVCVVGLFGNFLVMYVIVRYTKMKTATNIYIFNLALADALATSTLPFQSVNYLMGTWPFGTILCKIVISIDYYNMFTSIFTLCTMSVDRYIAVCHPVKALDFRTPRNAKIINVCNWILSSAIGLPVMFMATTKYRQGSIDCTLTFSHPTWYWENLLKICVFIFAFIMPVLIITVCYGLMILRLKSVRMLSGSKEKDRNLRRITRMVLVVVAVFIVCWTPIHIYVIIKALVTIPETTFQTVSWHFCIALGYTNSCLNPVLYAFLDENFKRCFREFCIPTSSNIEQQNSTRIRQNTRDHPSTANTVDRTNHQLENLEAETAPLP
Sequence of Mu-type opioid receptor (Homo sapiens) + Delta-type opioid receptor (Homo sapiens) (P41143 whole entry, looked up): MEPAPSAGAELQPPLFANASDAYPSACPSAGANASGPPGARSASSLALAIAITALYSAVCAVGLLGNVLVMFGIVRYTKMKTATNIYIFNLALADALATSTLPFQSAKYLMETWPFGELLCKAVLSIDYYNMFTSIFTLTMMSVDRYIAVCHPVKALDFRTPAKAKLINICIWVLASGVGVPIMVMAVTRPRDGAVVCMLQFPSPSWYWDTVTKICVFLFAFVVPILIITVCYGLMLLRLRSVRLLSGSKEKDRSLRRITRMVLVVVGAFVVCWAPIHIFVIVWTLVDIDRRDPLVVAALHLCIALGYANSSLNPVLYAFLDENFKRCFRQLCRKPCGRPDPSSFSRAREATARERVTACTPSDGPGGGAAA

The assay addresses Mu-type opioid receptor (Homo sapiens) + Delta-type opioid receptor (Homo sapiens) (UniProt P35372+P41143). Kind of assay: OPRM1-OPRD1 heterodimer formation agonism – cell-based, luminescence, confirmation (AID 504904).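 Note: 0% = vehicle-treated cells and 100% = reference agonist.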 To be noted: cells, MOR-DOR heterodimerization, luminescence complementation; at 9.3 µM; active compounds read high.
On to `O=C(Nc1ccc(OC(F)(F)F)cc1)c1ccc2c(c1)no[n+]2[O-]`, for which the activation was 13.3%. The same measure for `COc1ccc(C2Nc3ccccc3C(=O)N2c2ccc(F)cc2)cc1Cn1nnc2ccccc21` (stereo unspecified): 0.83%.

As to `Cc1ccc(OCC(=O)Nc2ccc(NC(=O)c3cccs3)cc2)c(C)c1`, the activation is 421% (active). As to `CN1C(CC(=O)Nc2ccc(Br)cc2)c2ccccc2CC1(C)C` (stereo unspecified), the activation is 89.7% (active). The same measure for `CC(OC(=O)/C=C/c1ccccc1)C(=O)Nc1ccc(C(N)=O)cc1` (stereo unspecified): -2.09%. Next, `Cc1cc(C)cc(C(=O)N(CCc2ccccc2)C2=CC3CCC(C2)N3C)c1` (stereo unspecified): 137% (active). Consider `COc1ccc(-n2nnnc2-c2nc3ccccc3s2)cc1`, for which the activation is 3.47%. Next, `Cc1ccc(-n2c(SCC(=O)NCCC3=CCCCC3)nc3n[nH]c(C)c3c2=N)cc1Cl`: 2.44%; `Cc1ccc(Nc2ccccc2N)cc1`: 3.92%. The same measure for `O=C(NCc1cn2ccsc2n1)Nc1ccc(Cl)cc1`: 7.03%.

Turning to `COCCCNc1nc2c(-c3cccc(C)c3)nnn2c2ccc(Cl)cc12`, the activation was 15.3%. `Cc1ccc(S(=O)(=O)N(CC(=O)Nc2cccnc2)c2ccc(Br)cc2)cc1`: the activation was 20.6% (active). Next, `COc1ccc(C(CNCC(=O)Nc2ccccc2F)N(C)C)cc1` (stereo unspecified): 145% (active).

Consider `CCOC(=O)c1c(C)[nH]c2c1-c1ccccc1C(=O)C2=O`, for which the activation was 18.7% (active).

Consider `CCCC(=O)NC(C)C(c1cccs1)N1CCN(c2ccccc2)CC1` (stereo unspecified), for which the activation is 36.7% (active).

Consider `COc1ccc(SC[C@H](Cc2ccccc2)N2CCN(CCc3ccccc3)CCC2=O)cc1`, for which the activation was 28.3% (active). Next, `COc1cc(C(=O)OC(C)C(=O)NCC2CCCCC2)cc(NC(=O)c2ccco2)c1OC` (stereo unspecified): 213% (active); `Cc1ccc(CNC(=O)CC(NC(=O)c2ccccc2)c2ccccc2)cc1` (stereo unspecified): -2.24%. The same measure for `CCc1ccc(C(CNc2nc(C(F)(F)F)nc3ccccc23)N(C)C)cc1` (stereo unspecified): 42.4% (active). With `N#CC(C(=O)c1ccc(S(=O)(=O)N2CCCCCC2)cc1)c1nc2ccccc2[nH]1` (stereo unspecified), the activation is 6.41%. Turning to `O=C1N/C(=C/c2cccs2)C(=O)N1Cc1ccc(F)cc1`, the activation was 35% (active).
